Assay outcomes as filed in PubChem.
This is a sample that favours compounds with a hit; in the whole collection about 6.5% have one here.
MARV entry inh: blocks Marburg virus binding to or entry into cells | actives 1.8% (n = 300,000) | AID 540276 | Marburg virus pseudotyped entry inhibition, cell reporter | Potency, µM (titrated, usually from 37.8 µM), without a hit: top-dose activity change, negative = inhibition, most hits filed as inhibitors; calls by dose curve; tested in HEK293 cells; further: potency means the concentration at half of the fitted maximal effect
Vaccinia Venus: vaccinia inhibition (Venus reporter) | AID 720580 | Potency, µM (doses to about 36.5 µM), for the others: top-dose activity change, negative = inhibition, actives largely listed as inhibitors | Vaccinia virus Venus reporter expression, fluorescence | actives 0.46% (n = 330,000); calls by dose curve; tested in A549 cells; further: potency means the concentration at half of the fitted maximal effect; nearly all actives have a fitted effect of over 30% in size
VACV mCherry inh: inhibitors of vaccinia virus infection (mCherry reporter signal). Vaccinia virus mCherry reporter infection, fluorescence. actives 0.63% (n = 310,000). Potency, µM (titrated, usually from 36.5 µM), for the others: at the highest dose activity change, negative = inhibition, hits mostly inhibitors. AID 720579; calls by dose curve; tested in A549 cells; further: potency means the concentration at half of the fitted maximal effect; nearly all actives have a fitted effect of over 35% in size
FMDV antiviral: blocks foot and mouth disease virus | Potency, µM (highest dose often 57.9 µM), for the others: at the highest dose activity change, negative = inhibition, hits mostly inhibitors | actives 1.2% (n = 410,000) | FMDV antiviral cell-based qHTS; calls by dose curve; tested in HEK293T cells; further: read-out not given here; potency means the concentration at half of the fitted maximal effect; nearly all actives have a fitted effect of over 45% in size
HCMV antiviral: blocks human cytomegalovirus replication | AID 1259415 | HFF cells, HCMV-luciferase reporter, 72 h; hits give low values | activity change, negative = inhibition, % at 57.5 µM | actives 4.5% (n = 410,000); in the data active means activity change below about -60%; inconclusive means no clear call, values can overlap the other calls; inactive means above about -39%
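After 16 h attachment at 37C, HFF cells received test compound and HCMV-luciferase (1 PFU/cell); reporter luminescence read 72 h later, data normalized against buffer-only and known inhibitor Salinomycin.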
LASV entry inh: Lassa virus entry inhibition | Lassa virus pseudotype entry inhibition, cell reporter | Potency, µM (titrated, usually from 37.9 µM), for the others: at the highest dose activity change, negative = inhibition, actives largely listed as inhibitors | actives 1.2% (n = 300,000) | AID 540256; calls by dose curve; tested in HEK293 cells; further: potency means the concentration at half of the fitted maximal effect; nearly all actives have a fitted effect of over 50% in size
Numbers without * were called inactive; i = inactive; ? = inconclusive; nt = no result shown; [ ] = another dose, or the depositor's remark. On the % scale 0 is the no-effect control and ±100 the full control effect.

SMILES | MARV entry inh | Vaccinia Venus | VACV mCherry inh | FMDV antiviral | HCMV antiviral | LASV entry inh
COCCN1C(=O)C2=C(C1=O)C1N(C)c3ccccc3[C@@]13C[C@@H](CO)N=C3N2 (stereo not given in full) | 25%[14.2 µM] | nt | nt | nt | nt | nt
Cc1nc2cc(C(=O)O)ccc2n1-c1ccc(C(C)C)cc1 | -1%[46.1 µM] | 12% | -2% | 66% | 14 | 0%[46.1 µM]
CN(C)CCCN(C(=O)CCS(=O)(=O)c1ccccc1)c1nc2cc3c(cc2s1)OCO3 | ? | 10µM* | ? | 28µM* | -113* | ?
CCCCOc1nc2ccccc2nc1[C@H](C#N)C(=O)NC1CCCCC1 | 16% | nt | nt | nt | nt | nt
C=CCNc1nc(N)c(C(=C(C#N)C#N)c2ccc(Br)cc2)s1 | ? | ? | -24% | 5.6µM* | ? | ?
CN(C)CCNC(=O)c1cc2c(s1)-c1ccc(Cl)cc1SC2 | nt | 3.5µM* | ? | ? | -100* | nt
Cc1cc(C)nc(-c2cccc3c2OC(CNC(=O)c2ccc(Cn4nc(C)cc4C)cc2)C3)n1 (stereo not given) | nt | 3% | -5% | -9% | nt | nt
CC(C)(C)OC(=O)N1CCC(c2c(C(=O)NCCN3CCC(Cc4ccccc4)CC3)cnn2-c2ccc(F)cc2)CC1 | nt | ? | ? | -12% | -106* | ?
COc1ccc(N/C=C/C(=O)c2sc(-c3ccccc3)nc2C)cc1 | ? | ? | ? | -31% | -61* | ?
COC(=O)c1c(SC)nc2ccccc2c1OCc1ccc(C)cc1C | nt | 8% | -12% | -20% | -16 | 21%[46.1 µM]
COc1ccc(C(=O)N2CCC[C@@]3(CCN(Cc4nccs4)C3)C2)cc1 | nt | nt | nt | -16% | nt | nt
CC(C)(C)c1csc(NNC(=O)c2ccc(Br)cc2)n1 | ? | ? | ? | -4% | -97* | ?
CCc1ccc2oc(-c3cc(N)ccc3Cl)nc2c1 | -27% | -10% | -7% | -78% | 47 | -7%
COc1cc(Nc2nc3ccccc3nc2NS(=O)(=O)c2ccc([N+](=O)[O-])cc2)cc(OC)c1OC | 19%[46.1 µM] | -20% | ? | -33% | -74* | ?
C(=Nc1cnc2ccccc2c1)c1ccnc2ccccc12 | nt | 5% | -10% | nt | nt | nt
CCn1c(C(=O)Nc2ccc(C)cc2C)cc2sc(Cl)cc21 | ? | -7% | 6% | -6% | -25 | nt
O=C(Nc1ccc(Br)cc1)c1ccc(F)c(S(=O)(=O)NCc2cccs2)c1 | ? | ? | ? | -1% | -92* | 4µM*
N/C(=N\OC(=O)/C=C/c1ccccc1Cl)c1ccccn1 | 9.2µM* | nt | nt | -23% | -39 | -23%
Cc1ccc(-n2nc(CO)c(C(=O)NC(C)CCCc3ccccc3)n2)cc1C (stereo not given) | -11%[46.1 µM] | 1% | 6% | -21% | ? | ?
CC(Sc1nc2ccccc2[nH]1)C(=O)Nc1ccccc1F (stereo not given) | ? | -6% | -3% | -16% | -73* | 14%[46.1 µM]
C=C(c1ccccc1)[C@H](C#N)C1CCCC1 | nt | nt | nt | nt | 15 | nt
Cc1cccc(NC(=O)c2cc(S(=O)(=O)N3CCc4ccccc43)cn2C)c1C | nt | -20% | 0% | -20% | -5 | nt
COc1ccc(C2NC(=O)c3ccccc3N2)cc1OC (stereo not given) | -11% | -9% | -14% | 8% | 110 | 12%
CC(C)(C)OC(=O)[C@H](Cc1ccccc1)NC(=O)c1[nH]cnc1C(=O)Nc1ccc(Cl)cc1 | nt | ? | ? | ? | -38 | nt
CCOc1ccc(C(C)=O)cc1CN1C(=O)NC2(CCCCCC2)C1=O | ? | 0% | -1% | 3% | -4 | 9%[46.1 µM]
SMILES | MARV entry inh | Vaccinia Venus | VACV mCherry inh | FMDV antiviral | HCMV antiviral | LASV entry inh
C(=Nc1ccc2ccccc2n1)c1cccnc1 | nt | -12% | 29% | nt | nt | nt
Cc1ccc(S(=O)(=O)c2nc(S(C)(=O)=O)sc2N2CCCCCC2)cc1 | nt | 0%[7.34 µM] | -5%[7.34 µM] | 26% | ? | nt
CN1C(=O)/C(=C/c2cccc([N+](=O)[O-])c2)C(=O)N1c1ccccc1 | 13% | -8% | -10% | 32µM* | -4 | ?
CC(C)(C)c1ccc(N/N=C(\C#N)S(=O)(=O)C(C)(C)C)cc1 | 10µM* | -5% | -16% | -23% | ? | ?
O=C1NC[C@H](Cc2ccccc2)N(C[C@H]2CCCN2C[C@H](Cc2ccccc2)N2C[C@H](Cc3ccc(O)cc3)N(CCc3ccccc3)C(=O)C2=O)C1=O | nt | -9% | -6% | -19% | -73* | nt
COc1cc(/C=C2\SC(=S)N(CCC(=O)Nc3cccc(O)c3)C2=O)cc(OC)c1OC | ? | -11% | -7% | 20µM* | -39 | ?
COC(=O)C[C@]1(C(=O)OC)CN(C#N)N(c2ccc(Cl)cc2)C12c1ccccc1-c1ccccc12 | ? | ? | 11µM* | 4.5µM* | -102* | 3.2µM*
O=C(NCc1cccc(Br)c1)C1CCCCN1S(=O)(=O)c1ccc(F)cc1 (stereo not given) | nt | 4% | -10% | -8% | -7 | -3%[46.1 µM]
COCC1CCCN(Cc2ccc3c(c2)CN(C(=O)c2ccc(OC)nc2OC)CCO3)C1 (stereo not given) | nt | 6% | -7% | 2% | nt | nt
CCCc1nc(SCC(=O)N2c3ccccc3CC2C)c2c(C)c(C)sc2n1 (stereo not given) | 9.2µM* | -1% | -2% | nt | ? | ?
COc1cccc(-c2cc3c(Nc4ccc(OC)cc4C)nccc3n2C)c1 | nt | nt | nt | nt | -2 | nt
Cc1ccc(-c2nnc(Nc3ccc4c(c3)OCO4)c3ccccc23)cc1S(=O)(=O)NC(C)C | ? | ? | ? | 40% | -92* | ?
Cc1ccc2oc(C(=O)N(Cc3cccc(F)c3)C3CCS(=O)(=O)C3)c(C)c2c1 (stereo not given) | -30%[46.1 µM] | -17% | -4% | -20% | 12 | -21%[46.1 µM]
Cc1csc(NC(=O)c2ccc(Cn3nc(C)c(Br)c3C)o2)n1 | ? | ? | ? | 22µM* | -16 | 11µM*
COc1cc2c(=O)c(C(=O)c3ccc(C)c(C)c3)cn(Cc3ccccc3F)c2cc1OC | ? | -8% | -17% | ? | -72* | ?
Cc1cc(OCC(=O)NNC(=O)c2cccs2)ccc1Br | 6%[46.1 µM] | 17% | -25% | 0% | -73* | 14%[46.1 µM]
N#Cc1c(Cl)nc2c(c1C#N)CCCC2 | 16% | -20% | -7% | -23% | -75* | 9%
OC[C@@H]1CN(Cc2ccco2)C[C@H](n2cnc3c(NCc4ccc(F)cc4)ncnc32)O1 | nt | -3% | i | 4% | -69* | nt
O=C(NCCc1ccc(Cl)cc1)c1cc2c(s1)-c1ccccc1OC2 | 11%[46.1 µM] | -36% | -10% | 0% | -23 | nt
COCC(=O)Nc1cc(C(=O)N2CCN(C)C(c3ccccc3)C2)c2c(c1)nc(-c1ccncc1)n2C (stereo not given) | nt | -19% | i | -7% | nt | nt
COC(=O)c1ccc(CC2(C)C(=O)Nc3ccc(OC(F)(F)F)cc32)o1 (stereo not given) | nt | -17% | -7% | -22% | -9 | nt
CC(/C=N/NC(=O)c1n[nH]c2c1CCC2)=C\c1ccccc1 | ? | nt | nt | 25% | -88* | ?
